Data taken from PubChem BioAssay (Tox21).
Where “and” joins values, the source holds several entries; their conditions need not be identical. Equal entries are not always repeated. Calls of active or inactive are those of the source. Entries that show only a call come without a potency. Unless noted, calls come from the whole dose curve; as a rule, active = well fitted curve in the direction sought with a large enough effect in the repeat runs; inconclusive = weak or mixed curves; inactive = no such curve, though single readings can be large; an effect the other way counts as inactive or inconclusive.

Columns and labels:
[1] = qHTS assay to identify small molecule antagonists of the thyroid receptor (TR) signaling pathway - cell viability counter screen (AID 743064); note: nearly all actives have a fitted effect of over 50% in size
Summary of the method: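 Rat GH3 pituitary tumor cells stably expressing two TR response elements driving luciferase were plated, rested 4 h, then dosed with library compounds and T3 (1 nM final). After 23.5 h at 37 °C, CellTiter-Fluor was added for 30 min and fluorescence recorded.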

[2] = qHTS assay to identify small molecule antagonists of the thyroid receptor (TR) signaling pathway (AID 743065); note: nearly all actives have a fitted effect of over 55% in size
Summary of the method: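 GH3.TRE-Luc rat pituitary cells (two TREs driving luciferase) were dosed with compound, then stimulated with 1 nM T3 (final) for 23.5 h at 37 C. ONE-Glo luminescence was the read-out, with CellTiter-Fluor fluorescence as the cytotoxicity counter-screen.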

[3] = tested on: thyroid hormone receptor (rat, GH3 cells); assay: qHTS assay to identify small molecule agonists of the thyroid receptor (TR) signaling pathway (AID 743066; calls by dose curve)
[4] = qHTS assay to identify small molecule antagonists of the estrogen receptor alpha (ER-alpha) signaling pathway - cell viability counter screen (AID 743074; calls by dose curve;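 note: HEK293 cells carrying ER-alpha-UAS-bla reporter stimulated with 17beta-estradiol; nearly all actives have a fitted effect of over 45% in size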)
[5] = qHTS assay to identify small molecule antagonists of the estrogen receptor alpha (ER-alpha) signaling pathway using the BG1 cell line - cell viability counter screen (AID 743081);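 note: compound given together with 17beta-estradiol as the ER stimulus; nearly all actives have a fitted effect of over 45% in size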
[6] = biological target: Estrogen receptor (Homo sapiens) (UniProt P03372); assay: qHTS assay to identify small molecule antagonists of the estrogen receptor alpha (ER-alpha) signaling pathway (AID 743069; active = well fitted curve in the direction sought with a large enough effect in the signal ratio in the repeat runs, not every such curve was filed as active; inconclusive = weak or mixed curves, or effect the other way; inactive = no such curve, though single readings can be large or run the other way; the % refers to the signal ratio)
Sequence of Estrogen receptor (Homo sapiens) (P03372 whole entry, looked up): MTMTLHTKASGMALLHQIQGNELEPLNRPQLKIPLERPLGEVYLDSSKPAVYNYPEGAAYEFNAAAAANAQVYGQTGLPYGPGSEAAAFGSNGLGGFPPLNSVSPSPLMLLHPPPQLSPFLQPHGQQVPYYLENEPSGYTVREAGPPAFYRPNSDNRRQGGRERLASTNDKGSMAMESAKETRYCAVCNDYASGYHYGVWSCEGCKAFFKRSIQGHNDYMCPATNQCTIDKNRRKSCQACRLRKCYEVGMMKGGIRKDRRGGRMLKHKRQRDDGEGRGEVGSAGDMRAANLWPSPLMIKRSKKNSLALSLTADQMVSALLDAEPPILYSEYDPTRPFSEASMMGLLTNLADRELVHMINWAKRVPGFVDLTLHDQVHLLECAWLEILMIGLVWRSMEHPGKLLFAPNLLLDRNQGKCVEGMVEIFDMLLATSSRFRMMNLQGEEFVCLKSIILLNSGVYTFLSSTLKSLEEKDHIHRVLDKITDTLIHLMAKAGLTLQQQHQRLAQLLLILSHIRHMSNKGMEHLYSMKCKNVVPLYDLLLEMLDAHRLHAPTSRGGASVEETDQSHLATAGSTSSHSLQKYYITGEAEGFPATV
Summary of the method: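 Reporter cells (ER-alpha-bla, HEK293 background) are conditioned overnight in stripped-serum medium (2% charcoal-stripped FBS). Compound and 17beta-estradiol exposure runs 18 hr at 37C, 5% CO2.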

[7] = qHTS assay to identify small molecule antagonists of the estrogen receptor alpha (ER-alpha) signaling pathway using the BG1 cell line (AID 743080; calls by dose curve;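 note: BG1 cells stimulated with 17beta-estradiol alongside compound; nearly all actives have a fitted effect of over 25% in size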)
Summary of the method: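 Endogenous full-length ER-alpha in BG1-Luc-4E2 cells drives a stably integrated 4×ERE luciferase gene; compounds were tested against 17beta-estradiol over 21.5 h, with luminescence and multiplexed viability fluorescence recorded.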

[8] = biological target: Aromatase (Homo sapiens) (UniProt P11511); assay: qHTS assay to identify aromatase inhibitors (AID 743083); note: nearly all actives have a fitted effect of over 55% in size
Sequence of Aromatase (Homo sapiens) (P11511 whole entry, looked up): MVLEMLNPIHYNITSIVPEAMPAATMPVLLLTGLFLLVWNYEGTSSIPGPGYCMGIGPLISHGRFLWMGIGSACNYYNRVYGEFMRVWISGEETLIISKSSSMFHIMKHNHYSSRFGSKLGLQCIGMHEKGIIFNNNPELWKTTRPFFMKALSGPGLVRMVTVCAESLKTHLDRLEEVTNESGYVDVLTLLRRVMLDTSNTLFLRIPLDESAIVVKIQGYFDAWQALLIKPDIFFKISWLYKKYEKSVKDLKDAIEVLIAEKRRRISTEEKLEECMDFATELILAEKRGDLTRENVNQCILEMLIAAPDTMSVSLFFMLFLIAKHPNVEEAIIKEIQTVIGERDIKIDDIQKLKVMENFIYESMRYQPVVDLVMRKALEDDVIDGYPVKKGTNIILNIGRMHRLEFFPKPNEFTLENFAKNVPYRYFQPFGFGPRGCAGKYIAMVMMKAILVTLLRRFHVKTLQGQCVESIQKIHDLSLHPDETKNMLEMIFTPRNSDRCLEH

[9] = biological target: Estrogen receptor (Homo sapiens) (UniProt P03372); assay: qHTS assay to identify small molecule agonists of the estrogen receptor alpha (ER-alpha) signaling pathway (AID 743075; calls by dose curve;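 note: HEK293 GripTite cells with ER-alpha and UAS-driven beta-lactamase reporter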)
[10] = biological target: Estrogen receptor (Homo sapiens) (UniProt P03372); assay: qHTS assay to identify small molecule agonists of the estrogen receptor alpha (ER-alpha) signaling pathway using the BG1 cell line (AID 743079); conditions: BG1Luc4E2 cells, ERE-luciferase agonist, 22 h; activation: at 70.3 µM (top of the series); note: nearly all actives have a fitted effect of over 20% in size
Potency is the fitted concentration of half-maximal effect.

SMILES | Potency [1] | Potency [2] | Potency [3] | Potency [4] | Potency [5] | Potency [6] | Potency [7] | Potency [8] | Potency [9] | Potency [10]
CN(C)CCc1c[nH]c2ccccc12 | inactive | inactive | inactive | inactive | inactive | – | – | – | – | –
O=Cc1ccccc1 | inactive | inactive | inactive | inactive | inactive | – | – | – | – | –
COc1nc(C)nc(NC(=O)NS(=O)(=O)c2ccccc2Cl)n1 | inactive | inactive | inactive | inactive | inactive | inactive | inactive | inactive | – | –
c1ccc2nc(N3CCNCC3)ccc2c1 | 29.8 µM (active) | 29.8 µM (active) | inactive | – | – | inactive | – | – | inactive | –
CN(C)c1ccc(N)cc1 | 59.6 µM (active) | 47.4 µM (active) | inactive | – | – | 60.2 µM [inconclusive] (active) | – | – | inactive | 7.51 µM (active)
CC(C)C(Br)C(=O)NC(N)=O (configuration not stated) | inactive | inactive | inactive | – | inactive | inactive | inactive | inactive | inactive | inactive
O=C1C[C@@H]2OCC=C3CN4CC[C@]56c7ccccc7N1[C@H]5[C@H]2[C@H]3C[C@H]46 | inactive | inactive | inactive | inactive | inactive | – | – | inactive | – | –
C#CC1(O)CCCCC1 | inactive | inactive | inactive | inactive | inactive | – | – | inactive | – | –
O=[N+]([O-])c1ccc(Cl)c(Cl)c1Cl | inactive | inactive | inactive | inactive | inactive | inactive | inactive | inactive | – | inactive
CC(Cc1ccc(O)cc1)NCC(O)c1cc(O)cc(O)c1 (configuration not stated) | inactive | inactive | inactive | – | inactive | inactive | inactive | inactive | inactive | –
CCOP(=O)(OCC)Oc1cc(C)nc(C(C)C)n1 | inactive | inactive | inactive | inactive | inactive | – | – | inactive | – | –
O=[N+]([O-])C(Br)Br | inactive | inactive | inactive | inactive | inactive | – | – | – | – | –
Nc1cc(Cl)ccc1Cl | inactive | inactive | inactive | inactive | inactive | – | – | – | – | –
CNC(=O)O/N=C(\C)C(C)S(C)(=O)=O (configuration not stated) | inactive | inactive | inactive | inactive | inactive | – | – | inactive | – | –
CC(C)[C@@H](Nc1ccc(C(F)(F)F)cc1Cl)C(=O)OC(C#N)c1cccc(Oc2ccccc2)c1 (some centres not stated) | inactive | inactive | inactive | inactive | inactive | inactive | inactive | inactive | – | inactive
Cc1cc2c3c(c1)C(c1ccccc1)=N[C@@H](NC(=O)c1ccncc1)C(=O)N3CC2 | inactive | 24.3 µM (active) | inactive | – | – | inactive | inactive | inactive | inactive | inactive
C=CC(=O)[O][Sn]([CH2]CCC)([CH2]CCC)[CH2]CCC | 0.969 µM (active) | 0.611 µM (active) | 0.193 µM (active) | 1.1 µM (active) | 5.45 µM (active) | – | 0.433 µM (active) | 5.45 µM (active) | – | –
O=C(NC(=O)c1ccccc1Cl)Nc1ccc(OC(F)(F)F)cc1 | inactive | inactive | inactive | inactive | inactive | – | – | inactive | – | –
N#CSCc1ccccc1 | inactive | inactive | inactive | inactive | inactive | inactive | inactive | inactive | – | inactive
CCCCC(CC)COC(=O)OOC(C)(C)C (configuration not stated) | inactive | inactive | inactive | inactive | inactive | – | – | inactive | – | –
O=C1C2(Cl)C3(Cl)C4(Cl)C(Cl)(Cl)C5(Cl)C3(Cl)C1(Cl)C5(Cl)C24Cl (configuration not stated) | 9.53 µM (active) and 13.1 µM (active) | 9.53 µM (active) and 11.7 µM (active) | inactive | 54 µM (active) | inactive | – | – | 26.9 µM (active) and 52.2 µM (active) | – | –
COCCC#N | inactive | inactive | inactive | inactive | inactive | – | – | inactive | – | –
N#Cc1sc2c(=O)c3ccccc3c(=O)c=2sc1C#N | 24.3 µM (active) | 24.3 µM (active) | inactive | 54.9 µM (active) | 27.3 µM (active) | – | – | 2.17 µM (active) | – | –
CC1CCCC1 | inactive | inactive | inactive | inactive | inactive | – | – | inactive | – | –
Brc1cccc(-c2ccccc2)c1 | inactive | inactive | inactive | inactive | inactive | – | inactive | inactive | inactive | –
CCCC[N+]1(C)CCCC1 (tested in a mixture with another compound) | inactive | inactive | inactive | inactive | inactive | – | – | inactive | – | –
Nc1ccccc1-c1ccccc1 | inactive | inactive | inactive | inactive | inactive | – | – | inactive | inactive | –
Oc1ccc(Cl)c(Cl)c1 | inactive | 60.2 µM (active) | inactive | inactive | inactive | – | inactive | inactive | 60.7 µM [inconclusive] (active) | –
